According to PubChem BioAssay (NCI):
About 83,000 compounds went through this panel and 20% of them were active in at least one assay; those are over-represented in the sample as a whole.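 Single-concentration screen, 48 h exposure, 96-well plates. Endpoint: percent growth. Below 10 = active.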 Active and inactive are the calls of the source.

Legend:
Experiment in all cases: NCI-60 one-dose screen, 48 h (100 = growth as untreated, 0 = no growth, -100 = all killed)
Conditions in all cases: 10 µM unless noted
HCT-15 colon = system: HCT-15 colon
HT29 colon = system: HT29 colon
SNB-75 CNS = system: SNB-75 CNS
SNB-19 CNS = system: SNB-19 CNS
U251 CNS = system: U251 CNS
SK-MEL-5 melanoma = system: SK-MEL-5 melanoma
UACC-62 melanoma = system: UACC-62 melanoma
LOX IMVI melanoma = system: LOX IMVI melanoma
SK-MEL-28 melanoma = system: SK-MEL-28 melanoma

Measured: growth

CS(=O)(=O)C1=CN(CCO)C(=O)N2CCCN=C12
inactive: HCT-15 colon 107% | HT29 colon 107% | SNB-75 CNS 94.5% | SNB-19 CNS 99.2% | U251 CNS 103% | SK-MEL-5 melanoma 97.7% | UACC-62 melanoma 102% | LOX IMVI melanoma 101% | SK-MEL-28 melanoma 104%

COc1cc(-c2nc3cc(Cl)c(Cl)cc3[nH]2)ccc1OCC(=O)N=Nc1c(O)[nH]c2ccc([N+](=O)[O-])cc12
inactive: HCT-15 colon 103% | HT29 colon 110% | SNB-75 CNS 92.7% | SNB-19 CNS 43.9% | U251 CNS 22% | SK-MEL-5 melanoma 85.1% | UACC-62 melanoma 95.2% | LOX IMVI melanoma 78.7% | SK-MEL-28 melanoma 82%

CCS/C(Nc1ccccc1)=C(\C#N)C(=O)N/N=C/c1ccc(Cl)cc1Cl
inactive: HCT-15 colon 19.9% | SNB-19 CNS 19.6% | U251 CNS 19.1% | SK-MEL-5 melanoma 12.4% | UACC-62 melanoma 26.6% | LOX IMVI melanoma 34.4% | SK-MEL-28 melanoma 60.5%
active: HT29 colon 9.53% | SNB-75 CNS -6.89%

C1=C(N2CCCC2)CCC1
inactive: HCT-15 colon 104% | HT29 colon 103% | SNB-75 CNS 93.2% | SNB-19 CNS 111% | U251 CNS 99.4% | SK-MEL-5 melanoma 95.5% | UACC-62 melanoma 103% | LOX IMVI melanoma 97.4% | SK-MEL-28 melanoma 110%

COc1ccc(-c2nn(-c3ccccc3)cc2/C=C2/SC(=S)N(C)C2=O)cc1
inactive: HCT-15 colon 74.2% | HT29 colon 64.6% | SNB-75 CNS 33.3% | SNB-19 CNS 60.7% | SK-MEL-5 melanoma 98.5% | UACC-62 melanoma 86% | LOX IMVI melanoma 77.1% | SK-MEL-28 melanoma 108%
active: U251 CNS 8.95%

O=C(Cn1c(=O)sc2ccccc21)NNS(=O)(=O)c1ccccc1[N+](=O)[O-]
inactive: HCT-15 colon 103% | HT29 colon 99.3% | SNB-75 CNS 83.3% | SNB-19 CNS 103% | U251 CNS 97.9% | SK-MEL-5 melanoma 101% | UACC-62 melanoma 98.8% | LOX IMVI melanoma 96.4% | SK-MEL-28 melanoma 104%

CS(=O)(=O)Nc1cc(-c2ccc3ncnc(Nc4ccc5c(cnn5Cc5ccccn5)c4)c3c2)cnc1Cl
inactive: HCT-15 colon 99.2% | HT29 colon 80.7% | SNB-75 CNS 16.2% | SNB-19 CNS 80.6% | U251 CNS 81.5% | SK-MEL-5 melanoma 77.7% | UACC-62 melanoma 61.8% | LOX IMVI melanoma 71% | SK-MEL-28 melanoma 56.1%

COC(=O)[C@]1(C)CCC[C@]2(C)[C@H]3C[C@H]4C(C(C)C)=C[C@]3(CC[C@H]21)[C@H]1[C@@H]4[C@@H](OCCC#N)CC[C@@H]1OCCC#N
active: HT29 colon 6.91%
inactive: HCT-15 colon 29.9% | SNB-75 CNS 75.6% | SNB-19 CNS 52.3% | U251 CNS 33.3% | SK-MEL-5 melanoma 26.2% | UACC-62 melanoma 39.5% | LOX IMVI melanoma 59.7% | SK-MEL-28 melanoma 61.9%

Clc1ccc(Sc2cnc(-c3ccccc3)o2)cc1
inactive: HCT-15 colon 103% | HT29 colon 105% | SNB-75 CNS 92.6% | SNB-19 CNS 88.4% | U251 CNS 91.4% | SK-MEL-5 melanoma 97.8% | UACC-62 melanoma 102% | LOX IMVI melanoma 97.3% | SK-MEL-28 melanoma 102%

Cc1cccnc1NC(=S)Nc1ncccc1C
inactive: HCT-15 colon 104% | HT29 colon 103% | SNB-75 CNS 96.2% | SNB-19 CNS 104% | U251 CNS 99.7% | SK-MEL-5 melanoma 101% | UACC-62 melanoma 100% | LOX IMVI melanoma 107% | SK-MEL-28 melanoma 111%

CC(=O)[C@@H]1CCC=C2CC[C@]3(C)[C@@H](CC[C@@H]4[C@@]5(C)CCCNC(C)(C)[C@@H]5CC[C@]43C)[C@H]21
active: HCT-15 colon -89% | HT29 colon -83.7% | SNB-19 CNS -77.2% | U251 CNS -98.8% | UACC-62 melanoma -79% | LOX IMVI melanoma -99.5% | SK-MEL-28 melanoma -42.3%
inactive: SNB-75 CNS 23.5% | SK-MEL-5 melanoma 64.2%

CCOP(=O)(OCC)c1nc(-c2ccccc2)oc1NCc1cccnc1
inactive: HCT-15 colon 107% | HT29 colon 111% | SNB-75 CNS 92.9% | SNB-19 CNS 97.5% | U251 CNS 107% | SK-MEL-5 melanoma 103% | UACC-62 melanoma 106% | LOX IMVI melanoma 103% | SK-MEL-28 melanoma 113%

CCCCC(=O)c1ccco1
inactive: HCT-15 colon 102% | HT29 colon 103% | SNB-75 CNS 86.8% | SNB-19 CNS 86.4% | U251 CNS 102% | SK-MEL-5 melanoma 98.8% | UACC-62 melanoma 94.9% | LOX IMVI melanoma 99.6% | SK-MEL-28 melanoma 103%

COc1ccccc1NC(=O)Cn1cc(CN2CCN(c3ccnc4cc(Cl)ccc34)CC2)nn1
inactive: HCT-15 colon 91.8% | HT29 colon 105% | SNB-75 CNS 75.2% | SNB-19 CNS 93.2% | U251 CNS 97.1% | SK-MEL-5 melanoma 73% | UACC-62 melanoma 83.9% | LOX IMVI melanoma 95.1% | SK-MEL-28 melanoma 84.1%

Cc1nc2sc(C(=O)Nc3ccccc3)c(N)c2cc1C(=O)c1ccccc1
inactive: HCT-15 colon 24.4% | HT29 colon 22.9% | SNB-75 CNS 26.2% | SNB-19 CNS 21.3% | U251 CNS 25.4% | SK-MEL-5 melanoma 31.9% | UACC-62 melanoma 17.4% | LOX IMVI melanoma 50% | SK-MEL-28 melanoma 46.8%
